“And” between values parts separate entries of the source, which are not always exact repeats. Equal values may be shown once. Inconclusive results are not listed. The source made the active and inactive calls. Unless noted, the call rests on the fitted dose curve; in most records, active means well fitted curve in the direction sought with a large enough effect in the repeat runs; inconclusive means weak or mixed curves; inactive means no such curve, though single readings can be large; an effect the other way counts as inactive or inconclusive.
Tests used:
[1] = qHTS assay to test for compound auto fluorescence at 535 nm (green) in HEK293 cells (AID 720680)
[2] = qHTS assay to test for compound auto fluorescence at 460 nm (blue) in HEK293 cell free culture (AID 720681); further: potency means the concentration at half of the fitted maximal effect
Outline: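 Test compounds were pinned into cell-free culture medium (DMEM with 10% FBS) and fluorescence was read directly at Ex/Em 405/460 nm. Signals were expressed as fluorescence equivalents of triamterene, with DMSO vehicle as control.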

[3] = qHTS assay to test for compound auto fluorescence at 535 nm (green) in HEK293 cell free culture (AID 720682)
Outline: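 Steps: dispense DMEM/10% FBS into empty wells; pin in compound or DMSO; measure fluorescence at 485/535 nm. Values are fluorescein equivalents.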

[4] = qHTS assay to test for compound auto fluorescence at 590 nm (red) in HEK293 cell free culture (AID 720683)
Outline: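 Tox21 10K library compounds were pinned into cell-free DMEM with 10% FBS and fluorescence was read at excitation 540 nm. Activity is expressed as Rose Bengal sodium equivalency.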

[5] = qHTS assay to test for compound auto fluorescence at 590 nm (red) in HepG2 cell free culture (AID 720684)
Outline: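 Ex 540 / Em 590 nm read of compound in cell-free MEM (10% FBS). Rose Bengal sodium reference.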

[6] = qHTS assay to test for compound auto fluorescence at 460 nm (blue) in HepG2 cell free culture (AID 720685); further: potency means the concentration at half of the fitted maximal effect
Outline: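 Cell-free plates of MEM plus 10% FBS received 23 nL compound or DMSO vehicle; blue-channel (405/460 nm) intensity scored against triamterene as reference fluorophore.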

[7] = qHTS assay to test for compound auto fluorescence at 535 nm (green) in HepG2 cell free culture (AID 720686)
[8] = qHTS assay to test for compound auto fluorescence at 460 nm (blue) in HepG2 cells (AID 720687); further: potency means the concentration at half of the fitted maximal effect
Outline: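 Cells (2,000/well in MEM with 10% FBS) attached overnight at 37 C, then were exposed to compound or DMSO for 1 hr at 37 C, 5% CO2. Fluorescence read at Ex/Em 405/460 nm, expressed as triamterene-equivalent signal.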

[9] = target: Glucocorticoid receptor (Homo sapiens) (UniProt P04150); experiment: qHTS assay to identify small molecule agonists of the glucocorticoid receptor (GR) signaling pathway (AID 720691; active means well fitted activation curve with a large enough effect in the signal ratio in the repeat runs, not every such curve was filed as active; the % refers to the signal ratio)
Glucocorticoid receptor (Homo sapiens), sequence (P04150 whole entry, looked up): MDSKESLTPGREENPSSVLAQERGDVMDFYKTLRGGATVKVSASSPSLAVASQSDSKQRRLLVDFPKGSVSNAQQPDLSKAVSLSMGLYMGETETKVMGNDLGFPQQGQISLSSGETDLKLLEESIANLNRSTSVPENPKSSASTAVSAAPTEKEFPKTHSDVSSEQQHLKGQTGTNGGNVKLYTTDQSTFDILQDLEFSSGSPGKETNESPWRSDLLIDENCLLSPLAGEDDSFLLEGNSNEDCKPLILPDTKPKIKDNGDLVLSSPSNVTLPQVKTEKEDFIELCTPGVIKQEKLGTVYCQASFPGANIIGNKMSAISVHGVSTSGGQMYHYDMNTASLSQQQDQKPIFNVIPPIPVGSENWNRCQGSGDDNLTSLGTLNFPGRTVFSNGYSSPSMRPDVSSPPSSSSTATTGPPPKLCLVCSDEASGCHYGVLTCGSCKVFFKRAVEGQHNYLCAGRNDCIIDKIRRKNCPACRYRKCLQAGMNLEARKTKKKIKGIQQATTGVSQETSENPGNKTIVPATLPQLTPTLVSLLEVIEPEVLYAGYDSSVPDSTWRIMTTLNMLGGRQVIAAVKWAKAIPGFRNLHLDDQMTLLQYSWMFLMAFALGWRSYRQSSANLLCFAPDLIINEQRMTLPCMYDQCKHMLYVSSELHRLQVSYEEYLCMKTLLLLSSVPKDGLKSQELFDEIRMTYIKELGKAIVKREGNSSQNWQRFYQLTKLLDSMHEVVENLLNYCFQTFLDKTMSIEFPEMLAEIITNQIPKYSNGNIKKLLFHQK
Outline: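 Steps: seed GR-bla HeLa cells, incubate 4 h at 37 C/5% CO2; pin-transfer DMSO-dissolved compounds; incubate 18 h at 37 C; add LiveBLAzer B/G FRET substrate; after 2 h at room temperature, measure fluorescence.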

[10] = target: Glucocorticoid receptor (Homo sapiens) (UniProt P04150); experiment: qHTS assay to identify small molecule antagonists of the glucocorticoid receptor (GR) signaling pathway (AID 720692; active means well fitted inhibition curve with a large enough effect in the signal ratio in the repeat runs, not every such curve was filed as active; the % refers to the signal ratio)
Outline: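 Antagonism was scored as loss of dexamethasone-driven (5 nM final) reporter signal in HeLa cells bearing a glucocorticoid response element–beta-lactamase construct, after 18 h compound exposure at 37 C and 2 h FRET substrate loading.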

[11] = qHTS assay to identify small molecule antagonists of the glucocorticoid receptor (GR) signaling pathway - cell viability counter screen (AID 720693); further: nearly all actives have a fitted effect of over 55% in size
[12] = qHTS assay for identifying genotoxic compounds that show differential cytotoxicity against isogenic chicken DT40 cell lines with known DNA damage response pathways - wild type cell line (AID 743012); further: nearly all actives have a fitted effect of over 60% in size; further: potency means the concentration at half of the fitted maximal effect
Outline: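 Cytotoxicity in repair-proficient parental chicken DT40 cells serves as the comparator for Rad54/Ku70- and Rev3-deficient lines. Cells were exposed to compounds for 40 h at 37 C/5% CO2, and ATP-based luminescence (CellTiter-Glo) measured viability.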

[13] = qHTS assay for identifying genotoxic compounds that show differential cytotoxicity against isogenic chicken DT40 cell lines with known DNA damage response pathways - Rev3 mutant cell line (AID 743014); further: nearly all actives have a fitted effect of over 55% in size; further: potency means the concentration at half of the fitted maximal effect
[14] = qHTS assay for identifying genotoxic compounds that show differential cytotoxicity against isogenic chicken DT40 cell lines with known DNA damage response pathways - Rad54/Ku70 mutant cell line (AID 743015); further: nearly all actives have a fitted effect of over 60% in size; further: potency means the concentration at half of the fitted maximal effect
[15] = qHTS assay to identify small molecule antagonists of the androgen receptor (AR) signaling pathway - cell viability counter screen (AID 743033; further: nearly all actives have a fitted effect of over 45% in size)
[16] = qHTS assay to identify small molecule antagonists of the androgen receptor (AR) signaling pathway using the MDA cell line - cell viability counter screen (AID 743041; further: nearly all actives have a fitted effect of over 45% in size)
Outline: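 In this qHTS counter assay, fluorescence intensity after CellTiter-Fluor addition indicated viability of MDA-kb2 AR-luc cells given compounds and R1881 for 16 h at 37C.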

[17] = qHTS assay to identify small molecule antagonists of the thyroid receptor (TR) signaling pathway - cell viability counter screen (AID 743064); further: nearly all actives have a fitted effect of over 50% in size
Outline: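 Plate GH3.TRE-Luc cells; incubate 4 h at 37 °C; add compound, then T3 to 1 nM final; incubate 23.5 h; add CellTiter-Fluor; incubate 30 min at 37 °C, 5% CO2; read fluorescence.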

[18] = qHTS assay to identify small molecule antagonists of the thyroid receptor (TR) signaling pathway (AID 743065); further: nearly all actives have a fitted effect of over 55% in size; further: potency means the concentration at half of the fitted maximal effect
Outline: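 GH3.TRE-Luc rat pituitary cells carrying two TR response elements driving luciferase were plated for 4 h, given compound plus 1 nM T3 (final), and incubated 23.5 h at 37 C. ONE-Glo luminescence measured reporter inhibition; CellTiter-Fluor fluorescence tracked cytotoxicity.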

[19] = target: Androgen receptor (Homo sapiens) (UniProt P10275); experiment: qHTS assay to identify small molecule agonists of the androgen receptor (AR) signaling pathway using the MDA cell line (AID 743040; further: nearly all actives have a fitted effect of over 20% in size)
Androgen receptor (Homo sapiens), sequence (P10275 whole entry, looked up): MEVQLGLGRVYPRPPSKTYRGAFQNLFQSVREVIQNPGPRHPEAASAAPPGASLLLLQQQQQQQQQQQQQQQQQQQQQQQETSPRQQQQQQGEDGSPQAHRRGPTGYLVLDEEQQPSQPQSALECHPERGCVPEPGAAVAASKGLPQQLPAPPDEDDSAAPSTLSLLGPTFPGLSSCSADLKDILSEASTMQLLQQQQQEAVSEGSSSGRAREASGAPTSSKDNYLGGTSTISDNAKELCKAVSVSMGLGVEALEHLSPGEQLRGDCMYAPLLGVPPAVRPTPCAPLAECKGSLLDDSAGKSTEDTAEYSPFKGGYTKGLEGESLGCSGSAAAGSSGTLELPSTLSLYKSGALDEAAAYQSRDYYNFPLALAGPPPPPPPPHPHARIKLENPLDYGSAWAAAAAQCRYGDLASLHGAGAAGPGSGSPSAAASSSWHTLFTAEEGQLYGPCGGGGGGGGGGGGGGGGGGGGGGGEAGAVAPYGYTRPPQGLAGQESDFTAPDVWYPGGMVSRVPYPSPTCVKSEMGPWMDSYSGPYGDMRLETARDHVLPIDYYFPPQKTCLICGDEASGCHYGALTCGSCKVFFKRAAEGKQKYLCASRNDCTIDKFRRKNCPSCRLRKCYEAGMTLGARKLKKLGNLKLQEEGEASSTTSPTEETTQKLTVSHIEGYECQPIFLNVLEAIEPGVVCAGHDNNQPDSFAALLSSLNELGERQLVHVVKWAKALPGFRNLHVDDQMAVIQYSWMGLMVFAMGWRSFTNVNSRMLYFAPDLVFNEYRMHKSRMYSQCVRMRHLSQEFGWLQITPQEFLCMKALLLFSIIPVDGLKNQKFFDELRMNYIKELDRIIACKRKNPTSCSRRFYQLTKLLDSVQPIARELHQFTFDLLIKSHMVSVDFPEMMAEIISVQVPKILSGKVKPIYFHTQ
Outline: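 Cell-based luciferase reporter: MDA-kb2, MMTV promoter (AR + GR response elements). 16 h compound exposure at 37C; ONE-Glo, 30 min RT, luminescence.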

[20] = target: Androgen receptor (Homo sapiens) (UniProt P10275); experiment: qHTS assay to identify small molecule agonists of the androgen receptor (AR) signaling pathway (AID 743036; active means well fitted activation curve with a large enough effect in the signal ratio in the repeat runs, with a control signal flat, not every such curve was filed as active; the % refers to the signal ratio)
Outline: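 Reporter line: GeneBLAzer AR-UAS-bla-GripTite (HEK293). Steps: plate cells, 4 h rest, add compounds, 16 h at 37C, add LiveBLAzer B/G substrate, 2 h at RT, read fluorescence.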
On the % scale 0 is the no-effect control and ±100 the full control effect; tags describe the fitted curve by direction and shape or compound fluorescence and quenching.

Cc1ccccn1
inactive: outcome [1] | Potency [2] | outcome [3] | outcome [4] | outcome [5] | Potency [6] | outcome [7] | Potency [8] | Potency [9] | Potency [10] | Potency [11] | Potency [12] | Potency [13] | Potency [14] | Potency [15] | Potency [16] | Potency [17] | Potency [18]

CC(=O)c1ccc2c(c1)[C@H](NC(=O)c1ccc(F)cc1)[C@@H](O)C(C)(C)O2
inactive: outcome [1] | Potency [2] | outcome [3] | outcome [4] | outcome [5] | Potency [6] | outcome [7] | Potency [8] | Potency [9] | Potency [10] | Potency [11] | Potency [12] | Potency [13] | Potency [14] | Potency [15] | Potency [16] | Potency [18]

COCCOCCOCCOCCOC
inactive: outcome [1] | Potency [2] | outcome [3] | outcome [4] | outcome [5] | Potency [6] | outcome [7] | Potency [8] | Potency [9] | Potency [10] | Potency [11] | Potency [12] | Potency [13] | Potency [14] | Potency [19] | Potency [16] | Potency [17] | Potency [18]

CC(=O)/C(C)=C/C1C(C)=CCCC1(C)C (configuration not stated)
inactive: outcome [1] | Potency [2] | outcome [3] | outcome [4] | outcome [5] | Potency [6] | outcome [7] | Potency [8] | Potency [9] | Potency [10] | Potency [11] | Potency [12] | Potency [13] | Potency [14] | Potency [15] | Potency [16] | Potency [17]

Cc1cccc(Oc2ccccc2)c1
inactive: outcome [1] | Potency [2] | outcome [3] | outcome [4] | outcome [5] | Potency [6] | outcome [7] | Potency [8] | Potency [9] | Potency [10] | Potency [11] | Potency [12] | Potency [13] | Potency [14] | Potency [15] | Potency [16] | Potency [17]

Nc1nc(N)c2nc(CNc3ccc(C(=O)N[C@@H](CCC(=O)O)C(=O)O)cc3)cnc2n1
inactive: outcome [1] | outcome [3] | outcome [4] | outcome [5] | outcome [7] | Potency [9] | Potency [10] | Potency [11] | Potency [15] | Potency [16] | Potency [17]
active: Potency [2] 39.8 µM | Potency [6] 35.5 µM [fluorescent] | Potency [8] 39.8 µM [fluorescent] | Potency [12] 11.9 µM | Potency [13] 13.3 µM | Potency [14] 23.7 µM and 1.4 nM | Potency [18] 57.1 nM

C1CCC2OC2C1 (configuration not stated)
inactive: outcome [1] | Potency [2] | outcome [3] | outcome [4] | outcome [5] | Potency [6] | outcome [7] | Potency [8] | Potency [9] | Potency [10] | Potency [11] | Potency [12] | Potency [13] | Potency [14] | Potency [15] | outcome [20] | Potency [19] | Potency [17] | Potency [18]

N#CCc1cccc(C(F)(F)F)c1
inactive: outcome [1] | Potency [2] | outcome [3] | outcome [4] | outcome [5] | Potency [6] | outcome [7] | Potency [8] | Potency [9] | Potency [10] | Potency [11] | Potency [12] | Potency [13] | Potency [14] | Potency [15] | Potency [16] | Potency [17] | Potency [18]

C=CC(C)(CCC=C(C)C)OC(=O)c1ccccc1 (configuration not stated)
active: Potency [13] 24.3 µM | Potency [14] 27.3 µM
inactive: outcome [1] | Potency [2] | outcome [3] | outcome [4] | outcome [5] | Potency [6] | outcome [7] | Potency [8] | Potency [9] | Potency [10] | Potency [11] | Potency [12] | Potency [15] | Potency [16]

O=c1c2ccccc2nnn1CCl
inactive: outcome [1] | Potency [2] | outcome [3] | outcome [4] | outcome [5] | Potency [6] | outcome [7] | Potency [8] | Potency [9] | Potency [10] | Potency [11] | Potency [12] | Potency [13] | Potency [14] | Potency [15] | Potency [16] | Potency [17]

CC(=O)c1c(C)c([N+](=O)[O-])c(C(C)(C)C)c([N+](=O)[O-])c1C
inactive: outcome [1] | Potency [2] | outcome [3] | outcome [4] | outcome [5] | Potency [6] | outcome [7] | Potency [8] | Potency [9] | Potency [10] | Potency [11] | Potency [12] | Potency [13] | Potency [14] | Potency [15] | Potency [16]

CCCCOc1cc(C(=O)OCCN(CC)CC)ccc1N
inactive: fluorescence, % of fluorescein [1] 0.0482% [at 18.6 µM] | fluorescence, % of fluorescent control [2] -0.116% [at 18.6 µM] | activity change [3] -0.0782% [at 18.6 µM] | fluorescence, % of fluorescent control [4] -0.0563% [at 18.6 µM] | fluorescence, % of Rose Bengal [5] 0.59% [at 18.6 µM] | fluorescence, % of fluorescent control [6] 0.0523% [at 18.6 µM] | fluorescence, % of fluorescein control [7] 0.0068% [at 18.6 µM] | fluorescence, % of fluorescent control [8] -0.135% [at 18.6 µM] | Potency [9] | Potency [10] | Potency [11] | Potency [15] | Potency [16] | Potency [17]
active: Potency [12] 10.1 µM | Potency [13] 2.54 µM | Potency [14] 8.04 µM

CCCCCCCCCCCCCCCCCBr
inactive: fluorescence, % of fluorescein [1] 0.0114% [at 18.6 µM] | fluorescence, % of fluorescent control [2] -0.0559% [at 18.6 µM] | activity change [3] -0.0304% [at 18.6 µM] | fluorescence, % of fluorescent control [4] -0.288% [at 18.6 µM] | fluorescence, % of Rose Bengal [5] 0.0382% [at 18.6 µM] | fluorescence, % of fluorescent control [6] 0.0584% [at 18.6 µM] | fluorescence, % of fluorescein control [7] 0.134% [at 18.6 µM] | fluorescence, % of fluorescent control [8] 0.0228% [at 18.6 µM] | Potency [9] | Potency [10] | Potency [11] | Potency [12] | Potency [13] | Potency [14] | Potency [15] | Potency [17] | Potency [18]

CC1(C)[C@H]2CC[C@]1(C)[C@H](O)C2
inactive: outcome [1] | Potency [2] | outcome [3] | outcome [4] | outcome [5] | Potency [6] | outcome [7] | Potency [8] | Potency [9] | Potency [10] | Potency [11] | Potency [12] | Potency [13] | Potency [14] | Potency [15] | Potency [17] | Potency [18]

From PubChem BioAssay (Tox21)
